# PubChem BioAssay AID651687 (Broad Institute, 2012)
# Values joined by “and” are separate entries in the source; they are usually repeats but may differ in a detail not shown here. Equal entries are not always repeated. Out of some 350,000 compounds screened, about 600 (0.17%) were called active. The list comes from a sample in which actives are over-represented; it also holds similar structures and randomly drawn compounds. A number with no mark means an inactive call.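 The calls were made as follows: active = every replicate shows inhibition of at least 40%; inconclusive = mean inhibition at least 40% but some replicate below; inactive = the rest.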
# Test: compounds lowering acetylated PGC1a in cells – cell-based, U2OS, AlphaScreen, inhibitor mode, primary screen (AID 651687);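 also: 0% = neutral control wells and 100% = positive control wells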
# Conditions: U2OS PGC1a acetylation, AlphaScreen anti-acetyl-lysine; at 15.6 µM; stronger effect = higher value; with virally co-expressed GCN5 acetyltransferase
row,SMILES,inhibition
1,O=C(Nc1ccc2c(c1)[C@@H]1C[C@H](CC(=O)N3CCOCC3)O[C@@H](CO)[C@@H]1O2)C1CCOCC1,-6.68%
2,O=C(c1cccnc1)N1C[C@H]2[C@@H](c3ccccc31)[C@H](CO)N2C(=O)C1CC1,8.96%
3,COc1ccccc1N1CCC(N2CCN(CC(C)(C)C)C(CCO)C2)CC1 (stereo not drawn),10.6%
4,Cc1oc2c(c1C(=O)N1CCOCC1)C(=O)c1ccccc1C2=O,42.9% (active)
5,Cc1cccc(-c2ccc(C3[C@@H]4CN(C(=O)Nc5ccc(C(F)(F)F)cc5)C[C@H]3N4)cc2)c1 (stereo partly drawn),92.4% (active) and 92.8% (active)
6,CCNC(=O)C[C@@H]1CC[C@@H]2[C@H](COc3ccc(NC(=O)Nc4cccc(C)c4)cc3C(=O)N2C)O1,0.938%
7,COc1ccccc1C(=O)Nc1ccc2c(c1)OC[C@@H](C)NC[C@H](C)[C@@H](OC)CN(C)C2=O,-5.63%
8,Cc1ccc(S(=O)(=O)Nc2ccc3c(c2)C(=O)N([C@H](C)CO)C[C@@H](C)[C@H](CN(C)Cc2ccccc2)O3)cc1,-12.1%
9,CN1c2ccc(-c3cccc(F)c3)cc2[C@H]2[C@H](CCN2C(=O)c2cccc(F)c2)[C@H]1CO,-7.12%
10,O=C(Nc1ncccc1O)c1ccc(C(=O)c2ccccc2)cc1,5.14%
11,N[C@@H](Cc1ccccc1)C(=O)N1CCOCC1,-8.48%
12,NC(=NC(=O)c1ccccc1)N1CCOCC1,84.1% (active)
13,COc1ccc2c3c(n(C)c2c1)[C@@H](CO)N(C(=O)CN1CCOCC1)CC31CCN(C(=O)C2CC2)CC1,5.01%
14,COCC(=O)N1CC2(CN(C(=O)c3cccnc3)C2)c2c([nH]c3cc(OC)ccc23)[C@H]1CO,3.03%
15,CCCN1C[C@@H](C)[C@@H](OC)CN(C)C(=O)c2cc(NC(=O)c3ccccc3)ccc2OC[C@H]1C,-3.59%
16,COc1ccccc1S(=O)(=O)N[C@@H]1C=C[C@H](CC(=O)N2CCN(C)CC2)O[C@@H]1CO,6.82%
17,COC(=O)C[C@H]1CC[C@@H]2[C@@H](COc3ccc(NC(=O)Nc4ccc(Cl)cc4)cc3C(=O)N2C)O1,-4.91%
18,C[C@H](CO)N1C[C@H](C)[C@H](CN(C)Cc2ccccn2)Oc2ncc(C#CCc3ccccc3)cc2C1=O,-0.518%
19,C/C=C/c1ccc([C@H]2[C@H]3CN(S(=O)(=O)c4ccccc4)CCCCN3[C@H]2CO)cc1,-5.04%
20,C[C@@H]1CN([C@@H](C)CO)S(=O)(=O)c2ccc(-c3cccc(F)c3)cc2O[C@@H]1CN(C)S(=O)(=O)c1ccccc1,5.85%
21,COc1cccc(-c2cn(CC[C@@H]3CC[C@@H](NC(C)=O)[C@@H](CO)O3)nn2)c1,22.5%
22,CCCN(C)C[C@H]1Oc2ncc(-c3ccccc3OC)cc2C(=O)N([C@H](C)CO)C[C@H]1C,7.87%
23,CO[C@@H]1CN(C)C(=O)c2cc(NC(=O)c3ccccc3F)ccc2OC[C@H](C)NC[C@@H]1C,-5.95%

row,SMILES,inhibition
1,COc1ccc(NC(=O)Nc2cccc3c2O[C@@H](CN(C)S(=O)(=O)c2ccc(C)cc2)[C@H](C)CN([C@@H](C)CO)C3=O)cc1,3.27%
2,O=C(C1CCCCC1)N1C[C@@H]2N[C@H](C1)C2c1ccc(-c2cccc(F)c2)cc1 (stereo partly drawn),-62.3% and -12.6%
3,Cc1noc(C)c1NC(=O)Nc1ccc2c(c1)CC(=O)N([C@@H](C)CO)C[C@@H](C)[C@H](CN(C)C(=O)NC1CCCCC1)O2,0.249%
4,N#Cc1ccc(-c2ccc3c(c2)[C@H]2[C@H](CCN2Cc2ccc4c(c2)OCO4)[C@@H](CO)N3)cc1,-7%
5,C[C@@H]1CN([C@H](C)CO)C(=O)c2cc(NS(=O)(=O)c3cn(C)cn3)ccc2O[C@@H](C)CCCCO[C@@H]1CN(C)C(=O)CCC(F)(F)F,-2.59%
6,COc1ccc(NC(=O)N2CC(=O)N3[C@H](CO)[C@@H](c4ccc(-c5ccc(C)cc5)cc4)[C@H]3C2)cc1,5.16%
7,CN1CCN(CCC(=O)N/N=C/C=C2\N(C)c3ccccc3C2(C)C)CC1,17.1%
8,O=C(c1snnc1-c1ccccc1)N1CCOCC1,17.2%
9,CC(C)NC(=O)Nc1ccc2c(c1)C(=O)N([C@H](C)CO)C[C@H](C)[C@@H](CN(C)Cc1ccc3c(c1)OCO3)OCCCC[C@H](C)O2,4.63%
10,C[C@@H]1CN([C@@H](C)CO)C(=O)c2cc(/C=C/c3ccccc3)cnc2O[C@H]1CN(C)C(=O)Nc1ccc(C(F)(F)F)cc1,-1.88%
11,CCOc1ccccc1CN1CCN(C2CCC2)CC1CCO (stereo not drawn),74.8% (active)
12,Cc1noc(C)c1S(=O)(=O)Nc1ccc2c(c1)CC(=O)N([C@@H](C)CO)C[C@H](C)[C@H](CN(C)S(=O)(=O)c1ccc(Cl)cc1)O2,10.3%
13,CC(C)NC(=O)N(C)C[C@H]1Oc2c(NS(C)(=O)=O)cccc2C(=O)N([C@@H](C)CO)C[C@H]1C,3.18%
14,Cc1ccc(C)n1NC(=O)c1ccc([N+](=O)[O-])cc1,2.46%
15,C[C@@H]1CN([C@H](C)CO)C(=O)c2cccc(NS(=O)(=O)c3cn(C)cn3)c2O[C@@H]1CN(C)Cc1ccc(C(F)(F)F)cc1,-1.87%
16,O=C(CC(F)(F)F)N1C[C@H]2[C@@H](c3ccccc31)[C@H](CO)N2C(=O)Cc1ccccc1,9.3%
17,CN1CCN(C(=O)C[C@H]2CC[C@H]3[C@@H](COC[C@H](O)CN3CC3CCOCC3)O2)CC1,0.0455%
18,COc1ccc(S(=O)(=O)N(C)C[C@@H]2Oc3ccc(NC(=O)Cc4cn(C)c5ccccc45)cc3C(=O)N([C@H](C)CO)C[C@H]2C)cc1,-8.14%
19,S=C1NC(c2ccccc2)=NCN1c1ccc(Br)cc1,80.9% (active)
20,O=C(C[C@@H]1C=C[C@@H](NS(=O)(=O)c2ccc(F)cc2)[C@@H](CO)O1)NCCN1CCCCC1,4.96%
21,C[C@@H]1CCCCO[C@@H](CN(C)C(=O)C2CCCCC2)[C@H](C)CN([C@H](C)CO)C(=O)c2cc(NC(=O)c3ccccc3)ccc2O1,-4.75%
22,COc1ccc(NC(=O)N2C[C@H](O)COC[C@H]3O[C@@H](CC(=O)NC4Cc5ccccc5C4)CC[C@@H]32)cc1,1.58%
23,N#Cc1ccc(-c2ccc([C@@H]3[C@H]4CNC[C@@H]3N4Cc3ccc4c(c3)OCO4)cc2)cc1,48.1% (active)

row,SMILES,inhibition
1,C[C@@H]1CCCCO[C@@H](CN(C)C(=O)CCCN(C)C)[C@H](C)CN([C@@H](C)CO)C(=O)c2cc(NC(=O)Nc3ccccc3)ccc2O1,20%
2,Cc1noc(C)c1NC(=O)N(C)C[C@H]1OCCCC[C@H](C)Oc2ccc(NC(=O)Cc3ccccc3)cc2C(=O)N([C@H](C)CO)C[C@@H]1C,0.037%
3,O=C(C[C@H]1C=C[C@@H](NC(=O)c2cnccn2)[C@H](CO)O1)NCc1ccccc1F,-3.99%
4,C[C@@H](NC(=O)C[C@H]1CC[C@H]2[C@@H](COC[C@@H](O)CN2C(=O)Nc2ccccc2)O1)c1ccccc1,6.72%
5,Cc1ccc(S(=O)(=O)Nc2ccc3c(c2)C(=O)N([C@@H](C)CO)C[C@H](C)[C@@H](CN(C)Cc2ccc4c(c2)OCO4)O3)cc1,1.59%
6,C[C@@H]1CN([C@H](C)CO)C(=O)c2cc(NC(=O)c3ccccc3)ccc2O[C@@H](C)CCCCO[C@H]1CN(C)C(=O)c1ccncc1,8.37%
7,C[C@@H]1CN([C@@H](C)CO)C(=O)c2cc(NC(=O)Nc3ccc4c(c3)OCO4)ccc2O[C@@H](C)CCCCO[C@H]1CN(C)C(=O)Nc1ccc(C(F)(F)F)cc1,-7.26%
8,Cc1ccccc1-c1ccc([C@H]2[C@@H](CO)N3C(=O)CN(C(=O)c4ccncc4)C[C@H]23)cc1,-5.89%
9,O=C(C[C@@H]1CC[C@@H](NS(=O)(=O)c2ccccc2)[C@H](CO)O1)NCc1ccc(Cl)c(Cl)c1,-0.169%
10,COc1cc(NC(=O)c2[nH]cnc2C(N)=O)cc(C(=O)Nc2cccc(C(F)(F)F)c2)c1,62.8% (active)
11,CN(C)Cc1cn(CC[C@H]2CC[C@@H](NS(=O)(=O)c3ccccc3)[C@H](CO)O2)nn1,-1.22%
12,COc1ccccc1C#Cc1cnc2c(c1)C(=O)N([C@@H](C)CO)C[C@@H](C)[C@H](CN(C)C(=O)CN(C)C)O2,-1.48%
13,CCCNC(=O)N[C@H]1C=C[C@@H](CC(=O)NC2CCCCC2)O[C@H]1CO,-18.5%
14,Cc1cc2c(c(=O)n1C)C(C(C)C)C(C#N)=C(N)O2 (stereo not drawn),8.23%
15,Cc1[nH]c(=O)c(C(=O)/C=C/c2ccccc2)c2c1CCCC2,53.2% (active)
16,C[C@@H]1CN([C@H](C)CO)C(=O)c2cc(NC(=O)c3ccccc3)ccc2O[C@@H](C)CCCCO[C@H]1CN(C)S(=O)(=O)c1ccccc1,0.633%
17,COc1ccc(-c2ccc3c(c2)[C@@H]2[C@@H](CCN2C(=O)c2cccc(F)c2)[C@H](CO)N3)cc1,6.58%
18,C[C@@H]1CN([C@H](C)CO)C(=O)Cc2cc(NC(=O)Cn3cnnn3)ccc2O[C@H]1CN(C)CC1CCCCC1,-7.22%
19,C[C@H](CO)N1C[C@H](C)[C@@H](CN(C)Cc2ccc(C(F)(F)F)cc2)Oc2ccc(NC(=O)Cn3cnnn3)cc2CC1=O,6.38%
20,Clc1ccc(C[n+]2cc(-c3ccccc3)n3c2CCC3)cc1,-17.2%
21,Cn1c2c(c(=O)n(C)c1=O)C(c1cccc(F)c1)C(C#N)=C(N)O2 (stereo not drawn),80.9% (active)
22,C[C@H]1CN([C@@H](C)CO)C(=O)c2cccc(NC(=O)Nc3ccccc3)c2O[C@H]1CN(C)S(=O)(=O)c1ccc(F)cc1,-3.23%
